Measured values taken from ChEMBL document CHEMBL2218924, “A broad activity screen in support of a chemogenomic map for kinase signalling research and drug discovery” (Biochem J, 2013).

target: Mitogen-activated protein kinase 1 (Homo sapiens) (UniProt P28482); details: at 10 µM
Sequence (P28482 whole entry): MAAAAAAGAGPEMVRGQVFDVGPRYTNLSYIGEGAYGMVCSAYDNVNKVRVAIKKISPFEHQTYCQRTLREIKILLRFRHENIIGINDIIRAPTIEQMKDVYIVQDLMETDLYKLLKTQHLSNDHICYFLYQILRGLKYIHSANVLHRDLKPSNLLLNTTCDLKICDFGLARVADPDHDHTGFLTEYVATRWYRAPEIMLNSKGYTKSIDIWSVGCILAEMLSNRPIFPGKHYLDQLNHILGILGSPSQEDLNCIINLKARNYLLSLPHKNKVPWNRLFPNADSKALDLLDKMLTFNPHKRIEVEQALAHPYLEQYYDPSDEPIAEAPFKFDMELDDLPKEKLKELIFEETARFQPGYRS

Row | Structure (SMILES) | residual activity [%]
1 | COc1cc2ncnc(Nc3ccc(Oc4ccccc4)cc3)c2cc1OC | 94
2 | Oc1c2ccccc2c2c3c(cccc13)N=N2 | 55
3 | Cc1nc2cc3nc(-c4cccs4)cnc3cc2n1C | 103
4 | Cn1nc2c3c(cccc31)C(=O)c1ccccc1-2 | 97
5 | CO[C@H]1[C@@H](OC)C[C@H](C)[C@@H](OC)C2=CC(=O)C=C(NC(=O)/C(C)=C/C=C/[C@H](OC)[C@@H](OC(N)=O)/C(C)=C/[C@@H]1C)C2=O | 97
6 | COc1ccc(CNc2nc(N(CCO)CCO)nc3c2ncn3C(C)C)cc1 | 87
7 | O=C1Nc2ccc(Br)cc2/C1=C\c1cc2c([nH]1)CCCC2 | 106
8 | O=[N+]([O-])c1ccc(-c2nc(-c3ccc(F)cc3)c(-c3ccncc3)[nH]2)cc1 | 109
9 | COc1ccc(S(=O)(=O)N(CCO)c2ccccc2CN(C)C/C=C/c2ccc(Cl)cc2)cc1 | 103
10 | CCN(CC)C(=O)c1ccc(Nc2nc(OCC3CCCCC3)c3nc[nH]c3n2)cc1 | 42
11 | N#CCCc1ccc2c(c1)-c1[nH]c3ccc([N+](=O)[O-])cc3c1CC(=O)N2 | 51
12 | C[C@@H](N)[C@H]1CC[C@H](C(=O)Nc2ccncc2)CC1 | 105
13 | O=C(Nc1cccc(Nc2nccc(Nc3cccc(C(F)(F)F)c3)n2)c1)C1CC1 | 84
14 | O=c1c2ccccc2[nH]c(=S)n1CCN1CCC(=C(c2ccc(F)cc2)c2ccc(F)cc2)CC1 | 80
15 | Oc1ccc(-c2nc(-c3ccc(F)cc3)c(-c3ccncc3)[nH]2)cc1 | 98
16 | O=C1NC(=O)c2cc(Nc3ccc(F)cc3)c(Nc3ccc(F)cc3)cc21 | 99
17 | CN(C)c1ccc(/C=C2\C(=O)Nc3ccccc32)cc1 | 100
18 | NC(=O)c1ccc2[nH]c(-c3ccc(Oc4ccc(Cl)cc4)cc3)nc2c1 | 99
19 | Nc1nc(Nc2ccc(S(N)(=O)=O)cc2)nn1C(=S)Nc1c(F)cccc1F | 3
20 | CC[n+]1c(/C=C/N(C)c2ccccc2)n(-c2ccccc2)c2ccc(-c3nc4ccccc4s3)cc21 | 100
21 | COc1cc2ncnc(Nc3ccc(O)c(Br)c3)c2cc1OC | 75
22 | Nc1ccc2ncnc(NCCc3ccc(Oc4ccccc4)cc3)c2c1 | 86
23 | Ic1cccc(CSc2nnc(-c3ccncc3)o2)c1 | 83
24 | COc1cc2ncnc(Nc3ccc(NC(=O)c4ccccc4)cc3)c2cc1OC | 103
25 | CO[C@@H]1[C@H](N(C)C(=O)c2ccccc2)C[C@H]2O[C@]1(C)n1c3ccccc3c3c4c(c5c6ccccc6n2c5c31)C(=O)NC4 | 98
26 | Nc1cccc(-c2cc3c(Oc4cccc(O)c4)ncnc3[nH]2)c1 | 83
